From PubChem BioAssay AID1159580 (chemical genetic matrix, 2015)
In all, about 5,500 compounds went through this assay and about 2,000 (36%) were called active. Inconclusive results (about 18%) are left out. No stated cut-off is given here; in the data, active means normalized growth mostly below about 0.91 (no sharp cut-off); inconclusive means no clear call, values can overlap the other calls; inactive means mostly above about 0.92. The list shows a part of the results.

Experiment: chemical genetic growth profiling, strain panel (AID 1159580);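 further: tested at 20 µM; growth read once vehicle control cultures reached saturation at 30 °C; 1 = growth at the plate median or of vehicle wells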
Conditions: S. cerevisiae deletion strains, growth OD

Measured: normalized growth

CC(C)COC(=O)OCN1C(=O)CN(CCN2CC(=O)N(COC(=O)OCC(C)C)C(=O)C2)CC1=O
inactive: locus YAL040C, strain CLN3, stronger effect = lower value 1.01 | locus YCL061C, strain MRC1 (second series), stronger effect = lower value 1.01 | locus YDR150W, strain NUM1, stronger effect = lower value 1.01 | locus YDR363W, strain ESC2, stronger effect = lower value 1.01 | locus YER002W, strain NOP16, stronger effect = lower value 0.997 | locus YGR078C, strain PAC10, stronger effect = lower value 1 | locus YJR075W, strain HOC1, stronger effect = lower value 1.01 | locus YMR307W, strain GAS1, stronger effect = lower value 1.01 | locus YNL175C, strain NOP13, stronger effect = lower value 1 | locus YNL197C, strain WHI3, stronger effect = lower value 0.999 | locus YNL224C, strain SQS1, stronger effect = lower value 0.996 | locus YNL322C, strain KRE1, stronger effect = lower value 1.01 | locus YOR083W, strain WHI5 (second series), stronger effect = lower value 1.01 | locus YPL055C, strain LGE1, stronger effect = lower value 1.03

CCCCCc1ccc(S(=O)(=O)Nc2ccc3c(c2)C(=O)OC3)cc1
inactive: locus YAR019C, strain CDC15, stronger effect = lower value 0.991 | locus YBL105C, strain PKC1, stronger effect = lower value 0.994 | locus YBR135W, strain CKS1, stronger effect = lower value 0.981 | locus YBR136W, strain MEC1, stronger effect = lower value 0.982 | locus YBR160W, strain CDC28, stronger effect = lower value 0.984 | locus YDL017W, strain CDC7, stronger effect = lower value 0.985 | locus YDL028C, strain MPS1, stronger effect = lower value 0.983 | locus YDL101C, strain DUN1, stronger effect = lower value 0.998 | locus YDL108W, strain KIN28, stronger effect = lower value 0.982 | locus YDL132W, strain cdc53, stronger effect = lower value 0.985 | locus YDL214C, strain PRR2, stronger effect = lower value 0.948 | locus YDR052C, strain DBF4, stronger effect = lower value 0.998 | locus YDR054C, strain cdc34, stronger effect = lower value 0.974 | locus YDR226W, strain ADK1, stronger effect = lower value 0.987 | locus YDR477W, strain SNF1, stronger effect = lower value 0.972 | locus YER123W, strain YCK3, stronger effect = lower value 0.969 | locus YER133W, strain GLC7, stronger effect = lower value 0.951 | locus YFL009W, strain cdc4, stronger effect = lower value 0.981 | locus YFL029C, strain CAK1, stronger effect = lower value 0.983 | locus YFR003C, strain YPI1, stronger effect = lower value 0.987 | locus YFR019W, strain FAB1, stronger effect = lower value 0.975 | locus YFR028C, strain CDC14, stronger effect = lower value 0.985 | locus YGR040W, strain KSS1, stronger effect = lower value 0.949 | locus YGR052W, strain FMP48, stronger effect = lower value 1.03 | locus YGR092W, strain DBF2, stronger effect = lower value 0.992 | locus YHR030C, strain SLT2, stronger effect = lower value 0.997 | locus YHR079C, strain IRE1, stronger effect = lower value 0.977 | locus YHR082C, strain KSP1, stronger effect = lower value 1.02 | locus YHR205W, strain SCH9, stronger effect = lower value 0.963 | locus YIL147C, strain SLN1, stronger effect = lower value 0.983 | locus YJL095W, strain BCK1, stronger effect = lower value 0.967 | locus YJL128C, strain PBS2, stronger effect = lower value 0.944 | locus YJL157C, strain FAR1, stronger effect = lower value 0.953 | locus YJR016C, strain ILV3, stronger effect = lower value 0.977 | locus YJR066W, strain TOR1 (second series), stronger effect = lower value 0.937 | locus YJR066W, strain TOR1, stronger effect = lower value 1.02 | locus YKL048C, strain ELM1, stronger effect = lower value 0.967 | locus YKL067W, strain YNK1, stronger effect = lower value 0.959 | locus YKL101W, strain HSL1, stronger effect = lower value 0.933 | locus YKL193C, strain SDS22, stronger effect = lower value 0.978 | locus YKL203C, strain TOR2, stronger effect = lower value 1.02 | locus YLR133W, strain CKI1, stronger effect = lower value 0.963 | locus YLR403W, strain SFP1, stronger effect = lower value 0.938 | locus YML070W, strain DAK1, stronger effect = lower value 0.945 | locus YMR001C, strain CDC5, stronger effect = lower value 0.986 | locus YMR205C, strain PFK2 (second series), stronger effect = lower value 0.963 | locus YMR277W, strain FCP1, stronger effect = lower value 0.982 | locus YNL006W, strain LST8, stronger effect = lower value 0.99 | locus YNL020C, strain ARK1, stronger effect = lower value 0.966 | locus YNL161W, strain CBK1, stronger effect = lower value 0.978 | locus YNL183C, strain NPR1, stronger effect = lower value 0.964 | locus YNL207W, strain RIO2, stronger effect = lower value 0.967 | locus YNL222W, strain SSU72, stronger effect = lower value 0.978 | locus YNL307C, strain MCK1 (second series), stronger effect = lower value 0.979 | locus YOL078W, strain AVO1, stronger effect = lower value 0.979 | locus YOL136C, strain PFK27, stronger effect = lower value 0.948 | locus YOR061W, strain CKA2, stronger effect = lower value 0.976 | locus YOR119C, strain RIO1, stronger effect = lower value 1.01 | locus YOR231W, strain MKK1, stronger effect = lower value 0.917 | locus YOR329C, strain SCD5, stronger effect = lower value 0.985 | locus YPL031C, strain PHO85, stronger effect = lower value 0.966 | locus YPL153C, strain RAD53, stronger effect = lower value 0.951 | locus YPL204W, strain HRR25, stronger effect = lower value 0.942 | locus YPL209C, strain IPL1, stronger effect = lower value 0.981 | locus YPL256C, strain CLN2, stronger effect = lower value 0.923 | locus YPR025C, strain CCL1, stronger effect = lower value 0.983 | locus YPR106W, strain ISR1, stronger effect = lower value 0.971 | locus YPR111W, strain DBF20, stronger effect = lower value 0.954 | strain NNK1, stronger effect = lower value 0.976 | strain TSCII, stronger effect = lower value 0.988
active: locus YLR113W, strain HOG1, stronger effect = lower value 0.86
